Measurements: PubChem BioAssay (NCATS)
Where “and” joins values, the source holds several entries; their conditions need not be identical. Equal entries are not always repeated. Inconclusive results are not listed. Calls of active or inactive are those of the source. Unless noted, calls come from the whole dose curve; as a rule, active = well fitted curve in either direction with a large enough effect (not every such curve was filed as active); inconclusive = small, poorly fitted or top-dose-only effect, or another doubt; inactive = flat fitted curve, though single readings scatter.

Tests used:
[1] = target: Lysosomal acid glucosylceramidase (Homo sapiens) (UniProt P04062); assay: Glucocerebrosidase-p2 (AID 348; in the data active = potency below about 10 µM; note: potency is the fitted concentration of half-maximal effect); conditions: purified GBA, blue fluorogenic substrate, 40 min
Lysosomal acid glucosylceramidase (Homo sapiens), sequence (P04062 whole entry, looked up): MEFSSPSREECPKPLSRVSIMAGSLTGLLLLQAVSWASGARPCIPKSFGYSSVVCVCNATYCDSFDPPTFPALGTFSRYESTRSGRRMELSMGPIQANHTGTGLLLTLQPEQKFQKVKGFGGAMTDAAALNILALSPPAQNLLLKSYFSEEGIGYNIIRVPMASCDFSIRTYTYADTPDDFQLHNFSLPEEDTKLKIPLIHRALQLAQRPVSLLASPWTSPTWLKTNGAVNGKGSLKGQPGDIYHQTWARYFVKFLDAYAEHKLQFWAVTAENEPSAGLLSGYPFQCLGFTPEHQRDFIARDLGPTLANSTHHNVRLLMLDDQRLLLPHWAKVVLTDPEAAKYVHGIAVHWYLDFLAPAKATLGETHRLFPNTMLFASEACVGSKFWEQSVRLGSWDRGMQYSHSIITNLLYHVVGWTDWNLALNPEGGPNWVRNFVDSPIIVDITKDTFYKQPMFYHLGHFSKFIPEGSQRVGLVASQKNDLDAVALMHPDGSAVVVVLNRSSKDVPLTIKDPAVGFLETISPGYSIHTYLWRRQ
In short: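 Compounds titrated from 0.6 nM upwards against 0.2 nM enzyme in pH 5.9 citric acid/KH2PO4, taurocholate, tween-20; blue fluorogenic substrate 80 uM, 40 min room temperature, stopped and read Ex 365/Em 440 for AC50.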

[2] = AP1 Signaling Pathway (AID 357); conditions: ME-180 AP-1-bla reporter, EGF-induced, beta-lactamase ratio, 5 h; at 7.69 µM (top of the series) unless noted;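 note: ME-180 reporter cells stimulated with EGF at its EC50 level; % is set by controls: 0 for no effect and ±100 for the full control effect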
In short: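 First, ME-180 AP-1-bla cells were cultured overnight at 37 °C in low-serum Opti-MEM. Next, titrated compounds with EC50 EGF were incubated 5 hours. Finally, CCF4 was added for 2.5 hours and the 460/530 nm ratio recorded.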

[3] = NFAT Signaling Pathway (AID 444); conditions: Jurkat NFAT-bla M1, carbachol, beta-lactamase ratio, 5 h;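 note: carbachol stimulus at about its EC50 of 1 µM final; % is set by controls: 0 for no effect and ±100 for the full control effect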
In short: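 Jurkat cells with NFAT-driven β-lactamase reporter and co-expressed M1 receptor, stimulated with carbachol (final 1 uM, ~EC50), compound titration, 5 h at 37 °C. CCF4 loaded 1 h at RT; 460/530 nm ratio gave %activity and AC50.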

[4] = Stat Signaling Pathway (AID 446); conditions: ME-180 SIE beta-lactamase reporter, IL-6 stimulated, 5 h;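 note: ME-180 cervical cancer cells given 40 pM IL-6 alongside compound; SIE-controlled beta-lactamase reporter measured as 460/530 nm FRET emission ratio; % is set by controls: 0 for no effect and ±100 for the full control effect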
In short: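 ME-180 cells carrying a SIE-driven beta-lactamase reporter are stimulated with 40 pM IL-6 for 5 h at 37C in the presence of compound. The 460/530 nm FRET substrate ratio is read after 2.5 h at RT. Data are normalised to 300 pM IL-6 and to 125 nM JAK inhibitor controls.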

[5] = target: Glucocorticoid receptor (Homo sapiens) (UniProt P04150); assay: GR-GFP Redistribution (AID 450;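 active = compounds whose dose series gives a full or clear partial fitted curve of increased nuclear translocation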; note: potency is the fitted concentration of half-maximal effect); conditions: U2OS GR-GFP nuclear translocation, laser cytometry, 2 h
Glucocorticoid receptor (Homo sapiens), sequence (P04150 whole entry, looked up, the tested form may be a part): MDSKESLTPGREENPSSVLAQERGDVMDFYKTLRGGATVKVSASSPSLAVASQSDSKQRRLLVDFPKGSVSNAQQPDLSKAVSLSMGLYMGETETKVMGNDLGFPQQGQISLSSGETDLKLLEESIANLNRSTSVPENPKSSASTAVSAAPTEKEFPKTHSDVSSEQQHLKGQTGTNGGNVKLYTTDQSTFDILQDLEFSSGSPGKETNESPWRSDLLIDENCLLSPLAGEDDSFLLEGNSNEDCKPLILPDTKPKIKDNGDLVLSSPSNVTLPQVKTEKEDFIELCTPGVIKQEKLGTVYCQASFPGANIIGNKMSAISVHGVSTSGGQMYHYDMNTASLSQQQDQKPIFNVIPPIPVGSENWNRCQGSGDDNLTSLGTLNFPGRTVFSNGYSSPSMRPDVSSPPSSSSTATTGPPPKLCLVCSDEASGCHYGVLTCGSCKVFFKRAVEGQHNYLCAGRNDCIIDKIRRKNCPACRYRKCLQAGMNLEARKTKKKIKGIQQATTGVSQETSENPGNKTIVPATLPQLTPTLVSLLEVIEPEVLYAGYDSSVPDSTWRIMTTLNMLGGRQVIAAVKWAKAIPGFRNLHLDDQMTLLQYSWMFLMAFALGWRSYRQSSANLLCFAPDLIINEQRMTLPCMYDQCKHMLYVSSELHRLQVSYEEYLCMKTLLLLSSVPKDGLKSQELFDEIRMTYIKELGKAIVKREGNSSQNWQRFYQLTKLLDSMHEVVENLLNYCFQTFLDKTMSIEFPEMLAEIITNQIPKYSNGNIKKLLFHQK

[6] = target: Glucocorticoid receptor (Homo sapiens) (UniProt P04150); assay: GR-EFC Redistribution (AID 451; calls by dose curve; note: potency is the fitted concentration of half-maximal effect); conditions: CHO-K1 GR-EFC translocation, beta-gal luminescence, 2 h
In short: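 CHO-K1 cells expressing nuclear EA and GR-ED fragments of b-gal; compounds titrated up to 46 uM final, 2 h at 37 C. GR nuclear translocation read as complemented b-gal luminescence after 1 h RT detection.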

[7] = target: Mitogen-activated protein kinase 10 (Mus musculus) (UniProt Q61831); assay: JNK3 AlphaScreen Assay (AID 530); conditions: JNK3 lysate, c-Jun phosphorylation; series mostly up to 11.4 µM;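 note: kinase came from lysate of stimulated human HepG2 cells; signal reports phosphorylation of biotinylated GST-cJun 1-79 at Ser73 with 10 µM ATP; % is set by controls: 0 for no effect and ±100 for the full control effect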
In short: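 qHTS format: compounds tested as titrations against IL-1beta/TNF-alpha-activated HepG2 lysate JNK3 with biotin-GST-cJun substrate and 10 uM ATP at room temperature. Loss of anti-phospho-cJun AlphaScreen signal indicates inhibition.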

[8] = target: 3',5'-cyclic-AMP phosphodiesterase 4B (Homo sapiens) (UniProt Q07343); assay: qHTS Assay for Inhibitors of PDE-IV (AID 607; active = well fitted activation curve with a large enough effect in the main read-out, with a control signal flat, not every such curve was filed as active; note: % of control where 0% means no effect); conditions: HEK293 ACTOne CNG channel cells, membrane potential fluorescence; series mostly up to 22.9 µM
3',5'-cyclic-AMP phosphodiesterase 4B (Homo sapiens), sequence (Q07343 whole entry, looked up): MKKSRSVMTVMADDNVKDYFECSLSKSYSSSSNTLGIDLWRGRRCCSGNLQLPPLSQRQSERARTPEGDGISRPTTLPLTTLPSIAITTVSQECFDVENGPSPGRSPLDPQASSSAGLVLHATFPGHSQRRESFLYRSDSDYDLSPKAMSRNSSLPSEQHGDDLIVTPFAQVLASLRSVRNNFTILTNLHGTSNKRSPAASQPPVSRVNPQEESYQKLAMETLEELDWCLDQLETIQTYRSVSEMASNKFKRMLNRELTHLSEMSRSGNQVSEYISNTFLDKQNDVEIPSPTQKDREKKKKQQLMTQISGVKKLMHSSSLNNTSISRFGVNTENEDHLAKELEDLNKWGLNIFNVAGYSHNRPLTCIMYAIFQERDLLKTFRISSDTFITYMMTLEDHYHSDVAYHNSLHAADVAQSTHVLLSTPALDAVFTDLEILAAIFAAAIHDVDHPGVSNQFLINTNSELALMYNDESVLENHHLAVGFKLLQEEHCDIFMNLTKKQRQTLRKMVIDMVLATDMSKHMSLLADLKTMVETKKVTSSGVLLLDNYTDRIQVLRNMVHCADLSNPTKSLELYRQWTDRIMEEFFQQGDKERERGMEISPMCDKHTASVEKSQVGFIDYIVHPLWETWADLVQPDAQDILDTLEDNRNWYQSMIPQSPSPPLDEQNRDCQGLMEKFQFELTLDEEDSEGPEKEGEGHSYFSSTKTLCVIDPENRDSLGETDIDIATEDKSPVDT
In short: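 HEK293 ACTOne cells with CNG channel (1000/well), endogenous PDE4; membrane potential dye, compounds up to 22.9 uM final. Fluorescence Ex 535/Em 590; RO 20-1724 (100 uM final) as reference.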

[9] = target: Cytochrome P450 1A2 (Homo sapiens) (UniProt P05177); assay: p450-cyp1a2 (AID 410; calls by dose curve; note: potency is the fitted concentration of half-maximal effect); conditions: recombinant CYP1A2, luciferin-ME demethylation, luminescence; series mostly up to 11.4 µM
Cytochrome P450 1A2 (Homo sapiens), sequence (P05177 whole entry, looked up): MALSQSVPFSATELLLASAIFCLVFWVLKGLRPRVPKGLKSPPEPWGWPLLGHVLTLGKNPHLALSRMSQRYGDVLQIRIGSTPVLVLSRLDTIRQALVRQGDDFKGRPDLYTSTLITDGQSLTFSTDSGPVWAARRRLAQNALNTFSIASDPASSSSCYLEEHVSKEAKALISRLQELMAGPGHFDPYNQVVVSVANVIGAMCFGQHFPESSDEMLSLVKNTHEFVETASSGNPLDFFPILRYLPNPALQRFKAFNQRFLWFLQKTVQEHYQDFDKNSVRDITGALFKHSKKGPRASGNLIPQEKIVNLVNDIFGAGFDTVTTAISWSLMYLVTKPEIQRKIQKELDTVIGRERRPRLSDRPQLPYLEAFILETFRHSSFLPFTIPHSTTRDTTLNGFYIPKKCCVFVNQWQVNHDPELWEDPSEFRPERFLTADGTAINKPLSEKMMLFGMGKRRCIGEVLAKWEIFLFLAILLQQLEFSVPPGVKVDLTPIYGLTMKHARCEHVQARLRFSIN
In short: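 Human CYP1A2 (20nM) demethylated Luciferin-ME at its Km (100uM) in 100mM KPO4. After 10 min compound preincubation, NADPH regeneration ran the reaction 60 min at room temperature. Luciferin was read by luminescence, normalized to 57 uM furafylline.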

[10] = target: Cytochrome P450 3A4 (Homo sapiens) (UniProt P08684); assay: qHTS Assay for Activators of Cytochrome P450 3A4 (AID 885; active = well fitted curve in the direction sought with a large enough effect; an effect the other way counts as inactive or inconclusive; note: nearly all actives have a fitted effect of over 65% in size); conditions: recombinant CYP3A4, Luciferin-PPXE luminescence, 60 min; series mostly up to 11.4 µM
Cytochrome P450 3A4 (Homo sapiens), sequence (P08684 whole entry, looked up): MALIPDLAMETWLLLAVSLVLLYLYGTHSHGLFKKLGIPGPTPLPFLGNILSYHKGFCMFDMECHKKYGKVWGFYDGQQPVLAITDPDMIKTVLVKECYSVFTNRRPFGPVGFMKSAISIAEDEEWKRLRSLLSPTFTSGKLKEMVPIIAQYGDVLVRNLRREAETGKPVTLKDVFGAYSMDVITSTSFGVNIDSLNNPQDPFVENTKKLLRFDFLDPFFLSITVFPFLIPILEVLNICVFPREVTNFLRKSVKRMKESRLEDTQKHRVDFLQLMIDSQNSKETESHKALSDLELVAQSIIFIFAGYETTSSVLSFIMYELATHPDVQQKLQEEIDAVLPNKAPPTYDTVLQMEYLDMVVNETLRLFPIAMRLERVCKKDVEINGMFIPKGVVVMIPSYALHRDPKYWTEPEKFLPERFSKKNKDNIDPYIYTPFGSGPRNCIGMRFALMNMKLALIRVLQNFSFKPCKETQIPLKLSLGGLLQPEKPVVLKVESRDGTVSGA
In short: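 Human CYP3A4 (20 nM) with Luciferin-PPXE at 25 uM (its KM) in 200 mM KPO4; 10 min compound preincubation, then NADPH regeneration and 60 min reaction at RT. Luciferin read by luminescence; normalized to 57 uM ketoconazole full inhibition.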

[11] = target: ATP-dependent 6-phosphofructokinase (Trypanosoma brucei brucei) (UniProt O15648); assay: qHTS Assay to Find Inhibitors of T. brucei phosphofructokinase: hit validation (AID 492961; active = well fitted curve in the direction sought with a large enough effect; an effect the other way counts as inactive or inconclusive); conditions: T. brucei PFK, ADP-Glo luminescence; series mostly up to 51.4 µM
ATP-dependent 6-phosphofructokinase (Trypanosoma brucei brucei), sequence (O15648 whole entry, looked up): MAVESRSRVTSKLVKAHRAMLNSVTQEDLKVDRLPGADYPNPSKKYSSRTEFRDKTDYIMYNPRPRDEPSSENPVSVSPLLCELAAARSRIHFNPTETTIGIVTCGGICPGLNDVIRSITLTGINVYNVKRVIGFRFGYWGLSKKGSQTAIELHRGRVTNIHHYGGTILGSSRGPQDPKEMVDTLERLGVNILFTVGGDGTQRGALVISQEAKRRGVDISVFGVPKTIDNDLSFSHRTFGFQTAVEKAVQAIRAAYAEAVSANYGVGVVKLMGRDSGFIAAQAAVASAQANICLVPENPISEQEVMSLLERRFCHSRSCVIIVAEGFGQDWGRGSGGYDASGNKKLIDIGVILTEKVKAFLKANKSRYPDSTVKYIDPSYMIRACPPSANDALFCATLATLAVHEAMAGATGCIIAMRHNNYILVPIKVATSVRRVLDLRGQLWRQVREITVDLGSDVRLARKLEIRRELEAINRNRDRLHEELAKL
In short: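 Inhibition of parasite PFK is measured as reduced ADP formation, quantified via luciferase after ATP depletion. Assay used 0.1 mM ATP, 0.5 mM F6P, 1.25 nM enzyme, 45 min incubation.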

[12] = qHTS profiling for inhibitors of Plasmodium falciparum proliferation (AID 504749; active = well fitted curve in the direction sought with a large enough effect; an effect the other way counts as inactive or inconclusive;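 note: 0% = DMSO vehicle and full inhibition = artemisinin control; nearly all actives have a fitted effect of over 60% in size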); conditions: P. falciparum in erythrocytes, SYBR Green DNA, 72 h, at 28.7 µM (top of the series)
In short: (§1)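 Readout was DNA-dye fluorescence from lysed cultures, ex 485/em 535 nm. Parasitized red cells had grown 72 h with compound; data scaled between 0.29 uM artemisinin and DMSO wells and corrected using vehicle-only plates.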

AS120 = assay: as above; conditions: P. falciparum in erythrocytes, SYBR Green DNA, 72 h; series mostly up to 28.7 µM
In short: as §1

ATS189 = assay: as above; conditions: P. falciparum in erythrocytes, SYBR Green DNA, 72 h; series mostly up to 28.7 µM
In short: as §1

W2 = assay: as above; conditions: P. falciparum in erythrocytes, SYBR Green DNA, 72 h; series mostly up to 28.7 µM
In short: as §1

[13] = at 7.69 µM (top of the series) unless noted

O=C(O)[C@H]1CCCC[C@@H]1C(=O)Nc1nc2ccccc2[nH]1
inactive: Potency [1] > 11.4 µM | activity change, negative = inhibition [2] 1.58% | activity change, negative = inhibition [3, 13] 9.82% | activity, negative = inhibition [4, 13] 2.07% | Potency [5] > 46 µM | Potency [6] > 9.22 µM | Potency [7] | Potency [8]

CC(=O)Nc1c(C)cc(OCC(=O)O)cc1C
inactive: Potency [1] > 11.4 µM | activity change, negative = inhibition [2] -0.915% | activity change, negative = inhibition [3, 13] 19.3% | activity, negative = inhibition [4, 13] 12.5% | Potency [5] > 46 µM | Potency [6] > 9.22 µM | Potency [7] | Potency [8]

C[n+]1cccc(/C=C\c2ccc3cccc(O)c3n2)c1
inactive: Potency [1] > 11.4 µM | activity change, negative = inhibition [2] -0.115% | activity change, negative = inhibition [3, 13] 10.1% | activity, negative = inhibition [4, 13] 3.53% | Potency [5] > 46 µM | Potency [6] > 9.22 µM | Potency [7] | Potency [8]

FC(F)(F)c1cc(NC(=S)N2c3ccccc3-n3cccc3[C@H]2c2cccnc2)cc(C(F)(F)F)c1
inactive: Potency [1] > 11.4 µM | activity change, negative = inhibition [2] -2.69% | activity change, negative = inhibition [3, 13] 16.9% | activity, negative = inhibition [4, 13] -5.05% | Potency [5] > 46 µM | Potency [6] > 9.22 µM | Potency [7] | Potency [8]

O=C(O)c1ccc(C(=O)O)c2c(C(=O)O)ccc(C(=O)O)c12
inactive: Potency [1] > 11.4 µM | activity change, negative = inhibition [2] -5.07% | activity change, negative = inhibition [3, 13] 5.59% | activity, negative = inhibition [4, 13] -1.89% | Potency [5] > 46 µM | Potency [6] > 9.22 µM | Potency [7] | Potency [8]

CCOC(=O)c1c2c(n3ccccc13)C(=O)c1ccccc1C2=O
inactive: Potency [1] > 11.4 µM | activity change, negative = inhibition [2] 19.9% | Potency [5] > 46 µM | Potency [6] > 9.22 µM | Potency [8] | Potency [10]
active: Potency [9] 0.1 µM

O=C(O)C/C=C\CC(=O)O
inactive: Potency [1] > 11.4 µM | activity change, negative = inhibition [2] -4.27% | activity change, negative = inhibition [3, 13] 2.57% | activity, negative = inhibition [4, 13] 1.96% | Potency [5] > 46 µM | Potency [6] > 9.22 µM | Potency [7] | Potency [8]

O=C(NCc1cccs1)O[C@H]1C[C@H]2CC[C@@H]1C2
inactive: Potency [1] > 11.4 µM | activity change, negative = inhibition [2] 19.6% | activity change, negative = inhibition [3, 13] 16.7% | activity, negative = inhibition [4, 13] 8.46% | Potency [5] > 46 µM | Potency [6] > 9.22 µM | Potency [7] | Potency [8]

C(CCc1nnc2c(n1)CCCC2)Cc1nnc2c(n1)CCCC2
inactive: Potency [1] > 11.4 µM | activity change, negative = inhibition [2] 6.86% | activity change, negative = inhibition [3, 13] -8.87% | activity, negative = inhibition [4, 13] 0.257% | Potency [5] > 46 µM | Potency [6] > 9.22 µM | Potency [7] | Potency [8]

O=C(O)[C@@H](O)[C@@H](O)[C@H](O)C(=O)CO
inactive: Potency [1] > 11.4 µM | activity change, negative = inhibition [2] -1.75% | activity change, negative = inhibition [3, 13] -10.1% | activity, negative = inhibition [4, 13] 9.54% | Potency [5] > 46 µM | Potency [6] > 9.22 µM | Potency [7] | Potency [8] | outcome [11] | activity, negative = inhibition ([12]; parasite line A) 6.93% | activity, negative = inhibition ([12]; parasite line B) 7.4% | Potency (AS120) | Potency (ATS189) | Potency (W2)

C[C@H](CCC(=O)O)[C@H]1CC[C@@H]2[C@H]3[C@@H](C[C@@H](O)[C@]21C)[C@]1(C)CC[C@H](O)C[C@@H]1C[C@@H]3O
inactive: Potency [1] > 11.4 µM | activity change, negative = inhibition [2] 1.25% | activity change, negative = inhibition [3, 13] 14.6% | activity, negative = inhibition [4, 13] 13% | Potency [5] > 46 µM | Potency [6] > 9.22 µM | Potency [7] | Potency [8] | outcome [11] | activity, negative = inhibition ([12]; parasite line A) -6.11% | activity, negative = inhibition ([12]; parasite line B) -10.8% | Potency (AS120) | Potency (ATS189) | Potency (W2)

O=C(O)CN1C(=O)O[C@@H](c2ccccc2)C1=O
inactive: Potency [1] > 11.4 µM | activity change, negative = inhibition [2] -1.65% | activity change, negative = inhibition [3, 13] 11.5% | activity, negative = inhibition [4, 13] -12.2% | Potency [5] > 46 µM | Potency [6] > 9.22 µM | Potency [7] | Potency [8]

N=C(CC(=O)Nc1ccccn1)c1ccccc1
inactive: Potency [1] > 11.4 µM | activity change, negative = inhibition [2] 3.96% | activity change, negative = inhibition [3, 13] 28.4% | activity, negative = inhibition [4, 13] 5.02% | Potency [5] > 46 µM | Potency [6] > 9.22 µM | Potency [7] | Potency [8]

O=C1c2cccc(O)c2C(=O)c2c(O[C@@H]3O[C@H](CO)[C@@H](O)[C@H](O)[C@@H]3O)cccc21
active: Potency [1] 2.95 µM
inactive: activity change, negative = inhibition [2] 29.9% | activity change, negative = inhibition [3, 13] 5.22% | activity, negative = inhibition [4, 13] 8.12% | Potency [5] > 46 µM | Potency [6] > 9.22 µM | Potency [7] | Potency [8]

C[C@H](Oc1ccc(Oc2cnc3ccc(Cl)cc3n2)cc1)C(=O)O
inactive: Potency [1] > 11.4 µM | activity change, negative = inhibition [2] -24.4% [at 38 µM] | activity change, negative = inhibition ([3]; at 7.69 µM (top of the series)) 8.25% | activity change, negative = inhibition ([3]; at 38 µM (top of the series)) 7.14% | activity, negative = inhibition ([4]; at 7.69 µM (top of the series)) -19.5% | activity, negative = inhibition ([4]; at 38 µM (top of the series)) -10.1% | Potency [5] > 46 µM | Potency [6] > 46 µM and > 9.22 µM | Potency [7] | Potency [8]
